We go through 13 molecules from PubChem BioAssay (NCI).

Common to all, as to assay: NCI-60 one-dose screen, 48 h (100 = growth as untreated, 0 = no growth, -100 = all killed)
Common to all, as to conditions: 10 µM unless noted

Experiment [1] deals with NCI-H23 lung.
Experiment [2] has as its system NCI-H226 lung.
For experiment [3], the system named is NCI-H322M lung.
The subject of experiment [4] is HOP-62 NSCLC.
The subject of experiment [5] is NCI-H460 lung.
Experiment [6] has as its system HOP-92 NSCLC.
The test system of experiment [7] is NCI-H522 lung.
In experiment [8] the test system is A549/ATCC NSCLC.
In experiment [9] the test system is 786-0 renal.
The test system of experiment [10] is COLO 205 colon.

The panel holds about 83,000 compounds, 20% with a hit somewhere; the sample as a whole holds those more often.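 96-well plates, one dose, 48 hours. Percent growth reported; active if below 10.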 Unmarked numbers belong to inactive results. Active and inactive are the calls of the source.

With `COc1ccc(/C(Cl)=N/N=C(\Cl)c2cc(OC)c(OC)c(OC)c2)cc1OC(C)=O`, the growth was 99.2% in [1]; 95.3% in experiment [2]; 95.1% in [3]; 87.5% in experiment [4]; 97.4% in experiment [5]; 77.3% in [6]. Also, the growth in experiment [7] was 50.2%; in experiment [8], 86.5%; in experiment [9] it was 102%; in experiment [10] it was 98.9%.

`O=C(Nc1cccc(-n2ccc3c(NC(=O)c4ccccc4)nccc32)c1)c1cc(N2CCOCC2)cc(C(F)(F)F)c1`: the growth in experiment [1] was 19.8%; in experiment [2] it was 28.7%; in experiment [3], 30.8%; in [4], 36.6%; in experiment [5], -11% (active); in experiment [6], 29.3%. Also, the growth was -47.5% (active) in experiment [7], -8.84% (active) in experiment [8], -31.6% (active) in experiment [9] and -51.4% (active) in experiment [10].

Take `COC(=O)/C=C/C(=O)c1cc(C)cc(C)c1O`: the growth in experiment [1] was 97.5%; in [2] it was 102%; in [3], 101%; in experiment [4], 96.6%; in experiment [5] it was 111%; in experiment [6] it was 113%. The growth in [7] was 92.9%; in experiment [8] it was 98.6%; in [9], 100%; in experiment [10], 108%.

In the case of `O=C(Nc1ccc(-n2ccc3c(NC(=O)c4ccccc4)nccc32)cc1)c1ccc(Cl)c(C(F)(F)F)c1`, the growth in [1] is 64%; in experiment [2] it was 69.9%; in experiment [3] it was 66.1%; in [4] it was 53.9%; in [5], -67% (active); in experiment [6] it was 46.5%. Besides, the growth is -0.6% (active) in experiment [7], -29.9% (active) in experiment [8], 22.9% in experiment [9] and 37.2% in [10].

For the molecule `O=C(O)c1cccc2oc(-c3ccccc3O)nc12`, the growth in [1] is 54.4%; in experiment [2], 63%; in [3] it was 58.7%; in experiment [4], 43.6%; in experiment [5], 25.2%; in [6], 48.8%. The growth was 31.4% in experiment [7], 42% in experiment [8], 59.5% in experiment [9] and 12.4% in [10].

On to `COc1ccc2c(-c3ccc(F)cc3)c(C#N)c(=NC(C)=O)oc2c1`, for which the growth in experiment [1] is 53.8%; in experiment [2], 89.6%; in experiment [3], 58.2%; in experiment [4] it was 62.8%; in experiment [5], 23.3%; in [6], 70.6%. The growth in experiment [7] is 5.83% (active); in experiment [8], 53.4%; in experiment [9], 33.4%; in experiment [10] it was 106%.

Consider `O=C(COc1ccc(Cl)cc1)N1CCN(Cc2ccc3c(c2)OCO3)CC1`, for which the growth in [1] is 89.8%; in experiment [2] it was 101%; in experiment [3], 105%; in experiment [4], 101%; in [5] it was 107%; in experiment [6] it was 81.1%. Further, the growth in experiment [7] is 93.8%; in experiment [8], 96.3%; in experiment [9], 101%; in experiment [10], 96.1%.

In the case of `CCN(CC)C(=O)C1CCN(C(=O)c2ccccc2)CC1`, the growth in experiment [1] is 95.1%; in experiment [2], 94.1%; in experiment [3], 99.4%; in [4], 93.3%; in experiment [5] it was 104%; in experiment [6] it was 98.8%. In addition, the growth was 90.8% in experiment [7], 104% in experiment [8], 97.3% in [9] and 106% in [10].

`C=C1c2c(Cl)ccc(O)c2C(O)=C2C(=O)[C@]3(O)C(O)=C(C(N)=O)C(=O)[C@@H](N(C)C)[C@@H]3[C@@H](O)[C@H]12`: the growth in experiment [1] is 8.01% (active); in experiment [2] it was 42.7%; in [3], -2.1% (active); in experiment [4] it was 9.39% (active); in experiment [5], 4.63% (active); in [6] it was -37.3% (active). Besides, the growth in experiment [7] is 11.6%; in experiment [8] it was 9.74% (active); in experiment [9], 8.22% (active); in experiment [10], 22.5%.

For the molecule `COc1ccc(-c2nn(-c3ccc(NC(=O)c4cc(Cl)cc(Cl)c4)cc3)cc2-c2ccncc2)cc1Cl`, the growth in experiment [1] is 83.7%; in experiment [2] it was 98.4%; in experiment [3], 88.6%; in experiment [4], 59.9%; in experiment [5], 38.3%; in experiment [6], 84.6%. Also, the growth in experiment [7] is 87.6%; in [8], 53.1%; in experiment [9] it was 3.68% (active); in experiment [10], 46.9%.

Consider `COc1ccc(-c2cc3ccc(N(C)C)cc3nc2N)c(F)c1`, for which the growth in [1] was 19%; in experiment [2], 48.2%; in [3] it was 66.9%; in experiment [4], 40.3%; in experiment [5], 31.9%; in experiment [6] it was 19%. Moreover, the growth in experiment [7] was 31%; in [8], 40.8%; in [9], 48.3%; in experiment [10], 12.2%.

For the molecule `CC(=O)N[C@@H](CNC(=O)c1cc(NC(=O)c2cc(NC(=O)c3cc(NC(=O)c4nccn4C)cn3C)cn2C)cn1C)CC(=O)Nc1cn(C)c(C(=O)Nc2cc(C(=O)Nc3cc(C(=O)Nc4cc(C(=O)NCCCN(C)CCCNC(=O)c5cccc(C(=O)O)c5)n(C)c4)n(C)c3)n(C)c2)n1`, the growth was 89.9% in experiment [1]; 58.4% in experiment [2]; 57% in [3]; 91.6% in experiment [4]; 10.6% in experiment [5]; 106% in experiment [6]. Besides, the growth was 39% in [7], -10.7% (active) in experiment [8], 82.7% in experiment [9] and 45.1% in experiment [10].

For the molecule `CN(C)c1ncc(C#Cc2c(F)cccc2F)c2ccccc12`, the growth in experiment [1] was 89.9%; in experiment [2] it was 89.4%; in experiment [3], 88.5%; in experiment [4], 88.1%; in experiment [5], 84%; in experiment [6], 40.4%. Further, the growth in experiment [7] is 70.7%; in experiment [8] it was 86.5%; in [9], 105%; in [10], 98.7%.
